# In PubChem BioAssay:
# “And” between values parts separate entries of the source, which are not always exact repeats. Equal entries are not always repeated. The source holds several records for some structures; these can differ, active in one and inactive in another. The source made the active and inactive calls.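 Rule for the calls, unless noted: active = compounds whose cell count with miR-34 switched on is under 0.7 times the count with it off; inactive = the rest.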
# What was measured:
# [1] = Wnt pathway potentiators raising nuclear beta-catenin – imaging, WNT3A-conditioned medium, mouse C2C12, NPC library, primary screen (AID 1117326; in the data active = nuclear beta-catenin stimulation mostly above about 4.2%, no sharp cut-off; inactive = mostly below about 10%); details: stronger effect = higher value
# [2] = stimulators of insulin release from INS-1E, primary screen, cell-based, 5 mM glucose, NPC library (AID 1117329;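 active = compound raises insulin release from rat beta cells at 5 mM glucose, no numeric limit stated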); details: rat INS-1E insulin secretion, at 10 µM, stronger effect = higher value
# [3] = growth inhibition of GSK3B-pretreated HCT116 cells – cell-based, CellTiter-Glo, 0.2 to 20 µM (AID 1117336;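 active = compounds lowering colon cancer cell viability after pretreatment blocking the GSK3B kinase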); details: HCT116 viability after GSK3B inhibitor, at 20 µM, stronger effect = higher value
# [4] = inhibition of endothelial tube formation, primary screen, imaging, VEGF stimulated, CD31 staining, tube area, NPC library (AID 1117340;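 active = compound that reduces growth-factor-driven endothelial tube area in a mixed cell culture, no cutoff stated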); details: VEGF-stimulated ADSC/ECFC co-culture, at 10 µM, stronger effect = higher value
# [5] = GLP1 release stimulators, primary, NCI-H716, NPC library (AID 1117341;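 active = compound raises GLP1 secretion from the human gut endocrine cells, with no numeric limit stated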); details: NCI-H716 cells, at 10 µM, stronger effect = higher value
# [6] = HCT116 colon cancer cell growth inhibition, primary screen, CellTiter-Glo luminescence, NPC library (AID 1117342;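 active = compounds that lower survival of HCT116 colon cancer cells in the luminescence readout, no numeric limit stated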); details: at 20 µM (top of the series)
# [7] = reduced SW480 viability measured with CellTiter-Glo, NPC library, primary (AID 1117343;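 active = compounds that lower viability of the colon cancer cells in the luminescence readout, with no numeric limit stated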); details: CellTiter-Glo luminescence; at 20 µM (top of the series) unless noted
# [8] = NPC library primary testing for decreased DLD-1 cell viability via CellTiter-Glo (AID 1117346;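 active = compounds that lower survival of DLD-1 colon cancer cells in the luminescence readout, no cutoff given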); details: DLD-1 viability, CellTiter-Glo luminescence; at 20 µM (top of the series)
# [9] = EMT-state selective cytotoxicity in co-culture – imaging, PC-3E GFP, TEM4-18 mCherry, primary screen (AID 1345086;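 active = compounds killing one labelled cell type while sparing the other, by normalised counts and ratio limits, not self-fluorescent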;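 for all read-outs here: cells exposed to compound for 72 h before imaging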;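 for red/green cell ratio (normalised): normalised mesenchymal count divided by normalised epithelial count so high means epithelial killing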); details: PC-3E GFP / TEM4-18 mCherry co-culture, imaging cell counts, at 1 µM; for red/green cell ratio (normalised): actives lie on both sides, counts scaled to control wells, 1 = unselective
# [10] = viability loss with induced miR-34 in A549 – imaging, A549 dox-inducible miR-34, nuclei and caspase counts, primary screen (AID 1347080); details: A549 miR-34 inducible, Hoechst nuclei count, 48 h
# [11] = MELAS cybrid and Rieske KO viability enhancers – cell-based, MELAS cybrids, Rieske KO mouse fibroblasts, CellTiter-Glo, primary screen (AID 1508586;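 active = mean z-score across replicates of 1.96 or higher in either the MELAS or the Rieske mutant cell line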;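 note: z relative to plate mean and SD of compound and empty wells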); details: low glucose
# [12] = target: NAD(+) hydrolase SARM1 (Homo sapiens) (UniProt Q6SZW1); assay: blocking NAD cleavage by SARM1 SAM-TIR – cell lysate, NAD-Glo luminescence (AID 1508614;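 active = compound whose remaining NAD level is above about 45 nM, limit read from the data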;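 note: higher remaining NAD means stronger inhibition of SARM1 NADase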); details: SAM-TIR HEK293T lysate NADase, at 1 µM, stronger effect = higher value
# [13] = compounds altering viability of human ES cells (AID 493140; call rule not given here;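 note: cells exposed to compounds for four days before counting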); details: human embryonic stem cell survival screen; stronger effect = higher value
# [14] = P. berghei load reduction in hepatocytes – cell-based, HepG2, luciferase luminescence, HepG2 viability, primary screen (AID 624349; in the data active = parasite load remaining mostly below about 12%, no sharp cut-off; inactive = mostly above about 10%;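 note: 100% = mean of DMSO negative control wells on the same plate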); details: P. berghei liver stage in HepG2, luciferase luminescence, concentration not given here; parasite load remaining: stronger effect = lower value; viability: measured here: HepG2 viability without parasites
# [15] = measured here: epithelial PC-3E GFP cell survival
# [16] = measured here: mesenchymal TEM4-18 mCherry cell survival
# [17] = stronger effect = lower value, cell number ratio, induced over uninduced
# [18] = measured here: relative caspase fold change +Dox/-Dox
# [19] = measured here: total cells with miR-34 induction, stronger effect = lower value
# [20] = measured here: total cells without miR-34 induction
# [21] = MELAS cybrid survival, CellTiter-Glo 48 h, stronger effect = higher value
# [22] = Rieske KO mouse fibroblast survival, CellTiter-Glo 72 h
# Chain of NAD(+) hydrolase SARM1 (Homo sapiens) (Q6SZW1 whole entry, looked up): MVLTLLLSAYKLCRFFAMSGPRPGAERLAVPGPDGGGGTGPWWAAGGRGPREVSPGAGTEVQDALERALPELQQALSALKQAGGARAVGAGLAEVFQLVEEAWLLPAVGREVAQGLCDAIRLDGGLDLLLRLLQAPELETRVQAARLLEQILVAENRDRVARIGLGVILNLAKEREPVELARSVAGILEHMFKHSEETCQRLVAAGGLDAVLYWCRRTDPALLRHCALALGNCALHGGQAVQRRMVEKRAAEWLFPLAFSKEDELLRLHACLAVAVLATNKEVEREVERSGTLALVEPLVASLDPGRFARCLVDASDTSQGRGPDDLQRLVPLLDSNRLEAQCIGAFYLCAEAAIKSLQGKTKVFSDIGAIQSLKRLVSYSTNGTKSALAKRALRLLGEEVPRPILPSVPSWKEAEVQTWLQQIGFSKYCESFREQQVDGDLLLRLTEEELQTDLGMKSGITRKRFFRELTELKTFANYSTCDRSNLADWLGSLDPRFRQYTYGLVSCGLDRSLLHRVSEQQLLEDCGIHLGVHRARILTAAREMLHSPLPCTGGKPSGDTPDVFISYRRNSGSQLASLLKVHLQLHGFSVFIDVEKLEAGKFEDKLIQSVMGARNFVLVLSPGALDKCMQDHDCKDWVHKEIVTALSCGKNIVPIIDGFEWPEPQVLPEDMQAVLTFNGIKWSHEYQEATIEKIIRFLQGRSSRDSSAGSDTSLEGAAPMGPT
compound,measurement,setting,value
OC1(c2ccc(Cl)c(C(F)(F)F)c2)CCN(CCCC(c2ccc(F)cc2)c2ccc(F)cc2)CC1,nuclear beta-catenin stimulation,[1]; at 10 µM,-2.1% (inactive)
same,nuclear beta-catenin stimulation,"[1]; stimulation, at 2 µM",27.1%
same,insulin secretion stimulation,[2],0.05% (inactive)
same,viability decrease,[3],117% (active)
same,tube area decrease,[4],112% (active)
same,GLP1 secretion stimulation,[5],51.4% (active)
same,inhibition of viability,[6],124% (active)
same,viability decrease (inhibition),[7],158% (active)
same,viability decrease (inhibition),[8],101% (active)
same,red/green cell ratio (normalised),[9],0.98 (inactive)
same,normalised cell number,[9]; [15],0.98
same,normalised cell number,[9]; [16],0.96
same,fold change,[10]; [17],0.677 (active) and 0.99 (inactive)
same,fold change,[10]; [18],1.19 and 0.678
same,cell count,[10]; [19],3030 and 2930
same,cell count,[10]; [20],4480 and 2970
same,z-score,[11]; [21],-0.344 (inactive)
same,z-score,[11]; [22],-0.197
same,remaining NAD,[12],10 nM (inactive)
O=C(N/N=C/c1ccc([N+](=O)[O-])o1)c1ccc(O)cc1,survival,[13],8.5 (inactive)
same,parasite load remaining,[14],-8.11% (inactive) and 25.6% (inactive)
same,viability,[14],21.5% and 60.5%
same,nuclear beta-catenin stimulation,[1]; at 10 µM,18.2% (inactive)
same,nuclear beta-catenin stimulation,"[1]; stimulation, at 2 µM",2%
same,insulin secretion stimulation,[2],-3% (inactive)
same,viability decrease,[3],99.5% (active)
same,tube area decrease,[4],26.5% (inactive)
same,GLP1 secretion stimulation,[5],5.1% (inactive)
same,inhibition of viability,[6],102% (active)
same,viability decrease (inhibition),[7],67.8% (active)
same,viability decrease (inhibition),[8],81.1% (active)
same,red/green cell ratio (normalised),[9],0.78 (inactive)
same,normalised cell number,[9]; [15],1.11
same,normalised cell number,[9]; [16],0.87
same,fold change,[10]; [17],0.844 (inactive)
same,fold change,[10]; [18],1.92
same,cell count,[10]; [19],3090
same,cell count,[10]; [20],3660
same,z-score,[11]; [21],-3.44 (inactive)
same,z-score,[11]; [22],-1.34
same,remaining NAD,[12],10 nM (inactive)
CCCCOC(=O)c1ccc(O)cc1,survival,[13],2.33 (inactive)
same,parasite load remaining,[14],105% (inactive) and 43.2% (inactive)
same,viability,[14],94.2% and 99.8%
same,nuclear beta-catenin stimulation,[1]; at 10 µM,1.7% (inactive)
same,nuclear beta-catenin stimulation,"[1]; stimulation, at 2 µM",1.9%
same,insulin secretion stimulation,[2],4.6% (inactive)
same,viability decrease,[3],-64.4% (inactive)
same,tube area decrease,[4],17% (inactive)
same,GLP1 secretion stimulation,[5],-6.3% (inactive)
same,inhibition of viability,[6],15% (inactive)
same,viability decrease (inhibition),[7],67.9% (active)
same,viability decrease (inhibition),[8],9.6% (inactive)
same,red/green cell ratio (normalised),[9],1.09 (inactive)
same,normalised cell number,[9]; [15],1.43
same,normalised cell number,[9]; [16],1.56
same,fold change,[10]; [17],0.899 (inactive) and 0.857 (inactive)
same,fold change,[10]; [18],1.34 and 7.37
same,cell count,[10]; [19],8710 and 10100
same,cell count,[10]; [20],9690 and 11800
same,z-score,[11]; [21],0.705 (inactive)
same,z-score,[11]; [22],-0.347
same,remaining NAD,[12],10 nM (inactive)
CN1CCC(=C2c3ccccc3CCc3cccnc32)CC1,nuclear beta-catenin stimulation,[1]; at 10 µM,-2.3% (inactive)
same,nuclear beta-catenin stimulation,"[1]; stimulation, at 2 µM",-0.6%
same,insulin secretion stimulation,[2],9.4% (inactive)
same,viability decrease,[3],-3.7% (inactive)
same,tube area decrease,[4],15.1% (inactive)
same,GLP1 secretion stimulation,[5],2.5% (inactive)
same,inhibition of viability,[6],-2.7% (inactive)
same,viability decrease (inhibition),[7],13.6% (inactive)
same,viability decrease (inhibition),[8],-0.2% (inactive)
same,red/green cell ratio (normalised),[9],0.76 (inactive)
same,normalised cell number,[9]; [15],1.26
same,normalised cell number,[9]; [16],0.95
same,fold change,[10]; [17],0.929 (inactive) and 0.835 (inactive)
same,fold change,[10]; [18],0.933 and 0.421 and 1.15
same,cell count,[10]; [19],8510 and 8540 and 7120
same,cell count,[10]; [20],9160 and 9200 and 8530
same,z-score,[11]; [21],-0.226 (inactive) and -0.309 (inactive) and -0.701 (inactive)
same,z-score,[11]; [22],-0.00379 and -0.328 and -0.133
same,remaining NAD,[12],10 nM (inactive)
CC(C)(C)C(=O)C(Oc1ccc(Cl)cc1)n1ccnc1 (stereo not drawn),parasite load remaining,[14],15% (inactive)
same,viability,[14],70%
same,nuclear beta-catenin stimulation,[1]; at 10 µM,2.6% (inactive)
same,nuclear beta-catenin stimulation,"[1]; stimulation, at 2 µM",1.9%
same,insulin secretion stimulation,[2],2.5% (inactive)
same,viability decrease,[3],6.3% (inactive)
same,tube area decrease,[4],11.3% (inactive)
same,GLP1 secretion stimulation,[5],7.4% (inactive)
same,inhibition of viability,[6],34.8% (inactive)
same,viability decrease (inhibition),[7],27.1% (inactive)
same,viability decrease (inhibition),[8],44.1% (inactive)
same,red/green cell ratio (normalised),[9],0.92 (inactive)
same,normalised cell number,[9]; [15],0.94
same,normalised cell number,[9]; [16],0.86
same,fold change,[10]; [17],0.911 (inactive) and 0.872 (inactive)
same,fold change,[10]; [18],1.11 and 1.1
same,cell count,[10]; [19],8350 and 8730
same,cell count,[10]; [20],9170 and 10000
same,z-score,[11]; [21],-0.118 (inactive) and 0.2 (inactive)
same,z-score,[11]; [22],-0.278 and -0.284
same,remaining NAD,[12],10 nM (inactive)
CCCCOc1cc(C(=O)OCCN(CC)CC)ccc1N,survival,[13],11.5 (inactive)
same,parasite load remaining,[14],22.4% (inactive) and 92.2% (inactive)
same,viability,[14],49.5% and 89.9%
same,nuclear beta-catenin stimulation,[1]; at 10 µM,1.9% (inactive)
same,nuclear beta-catenin stimulation,"[1]; stimulation, at 2 µM",3.9%
same,insulin secretion stimulation,[2],50.7% (active)
same,viability decrease,[3],45.5% (inactive)
same,tube area decrease,[4],14.2% (inactive)
same,GLP1 secretion stimulation,[5],7.1% (inactive)
same,inhibition of viability,[6],66% (active)
same,viability decrease (inhibition),[7],51.8% (active)
same,viability decrease (inhibition),[8],81.6% (active)
same,red/green cell ratio (normalised),[9],0.93 (inactive)
same,normalised cell number,[9]; [15],1.02
same,normalised cell number,[9]; [16],0.95
same,fold change,[10]; [17],0.886 (inactive) and 0.893 (inactive) and 0.93 (inactive)
same,fold change,[10]; [18],1.39 and 0.433 and 0.883
same,cell count,[10]; [19],8530 and 8120 and 7780
same,cell count,[10]; [20],9620 and 9090 and 8360
same,z-score,[11]; [21],0.206 (inactive) and -0.26 (inactive) and 0.345 (inactive)
same,z-score,[11]; [22],-0.405 and -0.149 and 0.0628
same,remaining NAD,[12],10 nM (inactive)
O=C(Oc1cccc2cccnc12)c1ccccc1,parasite load remaining,[14],41.2% (inactive)
same,viability,[14],102%
same,nuclear beta-catenin stimulation,[1]; at 10 µM,19.8% (inactive)
same,nuclear beta-catenin stimulation,"[1]; stimulation, at 2 µM",0.5%
same,insulin secretion stimulation,[2],-2.2% (inactive)
same,viability decrease,[3],23.6% (inactive)
same,tube area decrease,[4],-21.4% (inactive)
same,GLP1 secretion stimulation,[5],0.9% (inactive)
same,inhibition of viability,[6],27.1% (inactive)
same,viability decrease (inhibition),[7],22.8% [at 2 µM] (inactive)
same,viability decrease (inhibition),[8],-5.55% (inactive)
same,red/green cell ratio (normalised),[9],1 (inactive)
same,normalised cell number,[9]; [15],1.14
same,normalised cell number,[9]; [16],1.13
same,fold change,[10]; [17],0.805 (inactive)
same,fold change,[10]; [18],5.26
same,cell count,[10]; [19],10400
same,cell count,[10]; [20],12900
same,z-score,[11]; [21],0.276 (inactive)
same,z-score,[11]; [22],0.498
same,remaining NAD,[12],10 nM (inactive)
O=C(O)CN(CCN(CC(=O)O)CC(=O)O)CCN(CC(=O)O)CC(=O)O,survival,[13],5 (inactive)
same,parasite load remaining,[14],120% (inactive) and 34.8% (inactive)
same,viability,[14],101% and 170%
same,nuclear beta-catenin stimulation,[1]; at 10 µM,-0.8% (inactive)
same,nuclear beta-catenin stimulation,"[1]; stimulation, at 2 µM",-1.5%
same,insulin secretion stimulation,[2],1.5% (inactive)
same,viability decrease,[3],79% (active)
same,tube area decrease,[4],-14.3% (inactive)
same,GLP1 secretion stimulation,[5],0.1% (inactive)
same,inhibition of viability,[6],53.1% (active)
same,viability decrease (inhibition),[7],79.5% (active)
same,viability decrease (inhibition),[8],31.1% (inactive)
same,red/green cell ratio (normalised),[9],1.45 (inactive)
same,normalised cell number,[9]; [15],0.48
same,normalised cell number,[9]; [16],0.7
same,fold change,[10]; [17],1.07 (inactive) and 0.79 (inactive) and 0.864 (inactive)
same,fold change,[10]; [18],1.26 and 1.98 and 3.01
same,cell count,[10]; [19],8980 and 7930 and 10700
same,cell count,[10]; [20],8380 and 10000 and 12300
same,z-score,[11]; [21],0.621 (inactive)
same,z-score,[11]; [22],0.97
same,remaining NAD,[12],10 nM (inactive)
